The whole screen tested about 310,000 compounds, of which about 14,000 (4.5%) showed an effect of 50% or more. Effects have a minus sign here. This is one part of a sample in which strong results are shown more often than they occur.
What follows are molecules tested against human ether-à-go-go-related gene (hERG) potassium channel (human, UniProt Q12809) (assay: primary screen, population patch clamp on CHO cells stably expressing hERG; higher = less effect of the substance).
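Further: peak tail current of the secondary pulse compared with the same well before compound.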

Sequence of human ether-à-go-go-related gene (hERG) potassium channel (Q12809 whole entry, looked up): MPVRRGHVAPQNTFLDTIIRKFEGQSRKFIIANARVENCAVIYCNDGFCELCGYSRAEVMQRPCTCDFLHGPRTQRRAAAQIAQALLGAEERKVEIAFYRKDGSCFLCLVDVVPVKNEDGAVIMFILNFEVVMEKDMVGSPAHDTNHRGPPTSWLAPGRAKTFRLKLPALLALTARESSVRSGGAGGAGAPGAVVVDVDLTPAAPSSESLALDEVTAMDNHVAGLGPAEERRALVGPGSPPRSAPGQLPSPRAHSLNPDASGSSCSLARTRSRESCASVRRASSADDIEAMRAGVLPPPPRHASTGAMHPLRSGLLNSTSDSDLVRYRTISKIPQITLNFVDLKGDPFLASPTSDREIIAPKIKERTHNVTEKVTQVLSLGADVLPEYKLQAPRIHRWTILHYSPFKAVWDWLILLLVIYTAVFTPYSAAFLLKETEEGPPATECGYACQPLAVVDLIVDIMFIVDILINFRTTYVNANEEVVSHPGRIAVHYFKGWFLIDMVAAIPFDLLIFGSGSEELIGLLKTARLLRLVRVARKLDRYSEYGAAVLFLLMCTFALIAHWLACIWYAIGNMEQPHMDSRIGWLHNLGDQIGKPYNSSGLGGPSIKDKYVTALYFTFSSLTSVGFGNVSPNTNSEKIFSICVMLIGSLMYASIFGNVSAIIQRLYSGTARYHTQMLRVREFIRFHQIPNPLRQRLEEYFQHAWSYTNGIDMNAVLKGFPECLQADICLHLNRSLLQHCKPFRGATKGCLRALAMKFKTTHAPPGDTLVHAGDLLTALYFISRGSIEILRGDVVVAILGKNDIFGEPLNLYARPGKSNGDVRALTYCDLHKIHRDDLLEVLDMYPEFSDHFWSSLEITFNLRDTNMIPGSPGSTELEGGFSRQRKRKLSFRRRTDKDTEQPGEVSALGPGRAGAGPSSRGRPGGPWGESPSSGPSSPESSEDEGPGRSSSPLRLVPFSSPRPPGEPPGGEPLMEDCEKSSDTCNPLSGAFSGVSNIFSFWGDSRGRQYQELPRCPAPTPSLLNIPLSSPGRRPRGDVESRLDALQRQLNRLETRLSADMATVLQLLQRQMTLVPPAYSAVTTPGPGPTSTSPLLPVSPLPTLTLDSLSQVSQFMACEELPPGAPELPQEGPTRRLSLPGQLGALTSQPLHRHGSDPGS

SMILES | hERG current change (%, negative = inhibition) at 10uM [%]
CCOCc1nnc(NC(=O)C2CC(=O)N(CCc3ccc(F)cc3)C2)s1 (stereo not drawn) | 5.97
Cc1ccc(C2CC(c3cccc(NS(C)(=O)=O)c3)=NN2S(C)(=O)=O)cc1 (stereo not drawn) | -69.3
Cc1c(Br)c([N+](=O)[O-])nn1CC(=O)Nc1ccc(C(N)=O)cc1 | -2.84
O=C(NCC(O)c1ccccc1)c1cccc(S(=O)(=O)N2CCOCC2)c1 (stereo not drawn) | -18.1
COc1ccccc1NS(=O)(=O)c1ccc(N/N=C(\C)C(C)C)c([N+](=O)[O-])c1 | 9.29
O=C(Nc1ccc(F)cc1)c1ccccc1S(=O)(=O)c1ccccc1[N+](=O)[O-] | -17.5
CCOc1ccc(N/C(N)=N/c2nc(CSc3nnc(C)s3)cc(=O)[nH]2)cc1 | 12.5
CCOC(=O)C1CCCN(CCC(=O)Nc2ccc3c(c2)CCC3)C1 (stereo not drawn) | -50.4
Cc1sc2nc(CN3CCOCC3)nc(N3CCN(S(=O)(=O)c4ccccc4)CC3)c2c1C | -41.6
COC(=O)c1sccc1NC(=O)Nc1ccccc1OC | -41.4
O=c1ccc(-c2ccc([N+](=O)[O-])cc2)nn1-c1ccccc1 | -55
Cc1ccc(C(=O)N/C(=C/c2ccco2)C(=O)NCc2ccco2)cc1 | -12
CCOc1ccc(C(=O)OCc2nnc(-c3cccs3)o2)cc1OC | -54.9
CC(=O)N1N=C(c2ccccc2)CC1c1ccc2c(c1)OCO2 (stereo not drawn) | 1.98
CC(C(=O)Nc1ncn[nH]1)N1C(=O)c2ccccc2C1=O (stereo not drawn) | 17.4
OC(CNCc1ccccc1)(c1ccccc1)c1ccccc1 | -9.7
O=C(Nc1ccccc1N1CCCCC1)c1ccccc1F | -14.5
Cc1ccccc1-c1nc(C#N)c(NCc2ccco2)o1 | -57.2
COc1ccc(CCNc2ccc(C(CC(N)=O)NC(=O)Cc3cccc4ccccc34)cc2[N+](=O)[O-])cc1 (stereo not drawn) | 4.29
CCOC(=O)c1cc2[nH]c3ccccc3c2[n+](-c2ccc([N+](=O)[O-])cc2)c1N.O=C([O-])C(F)(F)F | -58.4
CCN1CCCC1CN(Cc1cc2cc(OC)ccc2[nH]c1=O)C(=O)NCc1ccccc1 (stereo not drawn) | -46.4

SMILES | hERG current change (%, negative = inhibition) at 10uM [%]
CCCCCn1c(=O)[nH]c2cc(C(=O)Nc3ccc(OC)cc3)ccc2c1=O | 14.9
COc1ccc(-n2nc3c(c2NC(=O)c2ccc(S(=O)(=O)N4CCOCC4)cc2)CS(=O)(=O)C3)cc1 | 14.6
Cc1cc(C(=O)NCCCn2ccnc2)sc1-c1ccccc1 | -10.3
CCCc1ccc2oc(C(=O)N3CCC(O)CC3)c(C)c2c1 | -12.2
CS(=O)(=O)Nc1ccc(C(=O)N2CCN(c3ccccc3)CC2)cc1 | -61.9
O=S(=O)(CCc1nc2ccccc2o1)c1ccc2ccccc2c1 | 7.8
O=C(COc1ccc(Br)cc1)N1CCCCCC1 | -22.9
COc1ccc(/C(O)=C2/C(=O)C(=O)N(CCN(C)C)C2c2ccc(C)cc2)cc1Cl (stereo not drawn) | 5.16
CSc1ccc(/C=C(\NC(=O)c2ccc(C)cc2)C(=O)NN)cc1 | -10.9
C[C@@H](NC(=O)c1[nH]cnc1C(=O)Nc1nccs1)c1ccccc1 | -3.32
CC(C)(C)c1ccc(-n2nc(C(N)=O)c(O)cc2=O)cc1 | 12.9
CCOc1ccc(NC(=O)CN2CCN(CC(=O)c3ccc(OC)c(OC)c3)CC2)cc1 | -84.4
Cc1ccc(S(=O)(=O)NC2OC(=O)C(Cl)=C2Cl)cc1 (stereo not drawn) | -3.55
COc1ccc(NC(=O)c2cccc(S(=O)(=O)N3CCCC3)c2)cc1OC | -4.78
Cn1c(=O)n(CC(=O)N2CCN(c3nnc(-c4ccccc4)c4ccccc34)CC2)c2ccccc21 | -56
NCc1cccc(CNc2ccc([N+](=O)[O-])cc2C(N)=O)c1 | -19.9
C/C(=N/NC(=O)CN1CCN(Cc2ccccc2)CC1)c1ccc([N+](=O)[O-])cc1 | -76.5
COc1ccccc1CC(=O)Nc1ccc(O)cc1C(=O)O | 0.828
CC(C)c1cc(NCCCN2CCOCC2)n2c(nc3ccccc32)c1C#N | -79.9
CSC1=N/C(=C\c2ccccc2C)C(=O)S1 | 23.9
Cc1ccc(N2CC(C(=O)Nc3ccc(C)c(S(=O)(=O)N(C)C)c3)CC2=O)cc1 (stereo not drawn) | -25.2

SMILES | hERG current change (%, negative = inhibition) at 10uM [%]
Cc1cc(NC(=O)CSc2ccc3nnc(-c4ccccn4)n3n2)no1 | -6.72
COC(CNC(=O)C1CCC(CNS(=O)(=O)c2c(C)cc(C)cc2C)CC1)OC (stereo not drawn) | -26
COc1ccc(-n2c(CNc3ccc(C)cc3)nnc2SCc2ccccc2)cc1 | -7.09
O=C(CCN1C(=O)NC2(CCCC2)C1=O)Nc1cccc(S(=O)(=O)N2CCOCC2)c1 | 10.7
CCOC(=O)c1csc(N)c1-c1ccc([N+](=O)[O-])cc1 | 6.52
Cc1cccnc1NCC(O)COc1ccccc1 (stereo not drawn) | -37.5
CCc1cc2ccc(OC)cc2nc1SCC(=O)N1CCN(C(=O)c2ccco2)CC1 | -49.1
COc1cc(C(=O)N2CCN(CC(O)COc3ccccc3)CC2)cc(OC)c1OC (stereo not drawn) | 4.32
C=CCn1c(CNC(=O)c2cccs2)n[nH]c1=S | 15.5
O=C1c2ccccc2C(=O)c2c1cccc2N1CCCC1 | -14.3
COc1ccc(CN(CC(=O)NCc2ccco2)C(=O)CNS(=O)(=O)c2ccc(C)cc2)cc1 | -63.3
COc1cc(CNCCN2CCOCC2)ccc1OCC(=O)NC(C)(C)C.Cl | 6.17
CCN(CCNC(=O)C1CCCN(Cc2nc(-c3ccc(OC)cc3)oc2C)C1)c1ccccc1 (stereo not drawn) | -28.1
COc1ccc(CCN2C(=O)NC(NC(C)=O)(C(F)(F)F)C2=O)cc1OC (stereo not drawn) | 7.51
CCOC(=O)COc1coc(CN2CCN(c3ccccc3)CC2)cc1=O | 9.43
COc1cccc(N2CCN(C3CC(=O)N(c4ccc(F)c(Cl)c4)C3=O)CC2)c1 (stereo not drawn) | -12.6
O=C(CN1CCCCCC1)Nc1ccc(Cl)cc1F | -2.05
Nc1nnn(CC(=O)N/N=C/c2cccc(Cl)c2)n1 | 4.76
Cc1cc(C(=O)NCCC2=CCCCC2)c(C)o1 | 7.75
Cc1ccccc1NC(=O)C1CCC(=O)N1 (stereo not drawn) | -0.504
O=C(Nc1ccncc1)c1cccn(Cc2ccccc2)c1=O | -55.8

SMILES | hERG current change (%, negative = inhibition) at 10uM [%]
O=[N+]([O-])c1ccc(Cc2cncc(O)c2)cc1 | -17.3
N#CC[C@H](Cc1ccccc1)N1CCN(Cc2ccccc2)CCC1=O | -24
CC(C(=O)Nc1nc2ccccc2s1)n1cc([N+](=O)[O-])cn1 (stereo not drawn) | -69.5
COc1ccc(N2C(=O)CCC(C(=O)Nc3ccccn3)C2c2ccc(OC)c(OC)c2)cc1 (stereo not drawn) | 8.15
O=C(C1CC1)N1CCN(c2ccc([N+](=O)[O-])cc2)CC1 | -61.8
COc1ccc(-c2cn(Cc3ccc([N+](=O)[O-])cc3)nn2)cc1 | -9.43
CCOc1ccc2nc(COC(=O)c3ccco3)c(C(C)=O)[n+]([O-])c2c1 | 0.493
O=C(CSc1c2c(nc3cc(Cl)ccc13)CCCC2)NCCN1CCOCC1 | 3.58
O=C(CCc1nc2ccccc2c(=O)[nH]1)NNC(=O)COc1cccc(F)c1 | -1.88
O=C(O)c1cc(=O)n(Cc2ccccc2)c(=O)[nH]1 | 15
CC(C)c1ccc2oc(=O)cc(CN3CCN(c4ccc(F)cc4)CC3)c2c1 | -2.26
N#Cc1ccc(C(=O)NC2CCCc3ccccc32)cc1 (stereo not drawn) | -52.8
Cc1ccc(NC(=O)C[n+]2cc(-c3ccccc3)n3c2CCC3)cc1.[Cl-] | -15.2
O=C(NC(=S)N1CCN(c2ccc([N+](=O)[O-])cc2)CC1)c1ccccc1Cl | -39.8
Cc1ccc(S(=O)(=O)N(CC(=O)NN=C2CCN(C)CC2)c2ccc(C(C)C)cc2)cc1 | -21.3
CN(C)Cc1nc2c(c(=O)[nH]1)C1(CCCCC1)Cc1ccccc1-2 | -11.7
O=C(NC(=S)Nc1ccc(CN2CCCCC2)cc1)c1cccc(OCc2ccccc2)c1 | -5.83
CCOc1ccccc1-n1c(SCC(=O)NC(C)(C)C)nnc1-c1ccoc1C | 1.75

Source: paper PMC4336329 (PLoS ONE, 2015)
